Results published in PubChem BioAssay AID1159580 (chemical genetic matrix, 2015).
Out of some 5,500 compounds screened, about 2,000 (36%) were called active. Inconclusive results (about 18%) are left out. The list shows a part of the results. Values without a mark were called inactive. No stated cut-off is given here; in the data, active means normalized growth mostly below about 0.91 (no sharp cut-off); inconclusive means no clear call, values can overlap the other calls; inactive means mostly above about 0.92.

Assay: chemical genetic growth profiling, strain panel (AID 1159580);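 further: tested at 20 µM; growth read once vehicle control cultures reached saturation at 30 °C; 1 = growth at the plate median or of vehicle wells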
Conditions: S. cerevisiae deletion strains, growth OD
[1] = locus YAL040C, strain CLN3, stronger effect = lower value
[2] = locus YER002W, strain NOP16, stronger effect = lower value
[3] = locus YNL175C, strain NOP13, stronger effect = lower value
[4] = locus YNL197C, strain WHI3, stronger effect = lower value
[5] = locus YNL224C, strain SQS1, stronger effect = lower value
[6] = locus YOR083W, strain WHI5 (second series), stronger effect = lower value

Structure (SMILES): C[N+](C)(C)CC(=O)O
- normalized growth [1]: 0.989
- normalized growth (locus YDR150W, strain NUM1, stronger effect = lower value): 0.995
- normalized growth (locus YDR363W, strain ESC2, stronger effect = lower value): 1.02
- normalized growth [2]: 1
- normalized growth (locus YGR078C, strain PAC10, stronger effect = lower value): 0.998
- normalized growth (locus YJR075W, strain HOC1, stronger effect = lower value): 1.01
- normalized growth (locus YMR307W, strain GAS1, stronger effect = lower value): 1.02
- normalized growth [3]: 1.01
- normalized growth [4]: 1
- normalized growth [5]: 1.01
- normalized growth (locus YNL322C, strain KRE1, stronger effect = lower value): 1
- normalized growth [6]: 1.01

Structure (SMILES): CC(=O)SCC[N+](C)(C)C
- normalized growth [1]: 1.12 [resistant] (active)
- normalized growth [2]: 1.04
- normalized growth [3]: 1.02
- normalized growth [4]: 1.02
- normalized growth [5]: 0.972
- normalized growth [6]: 0.982
- normalized growth (locus YPL055C, strain LGE1, stronger effect = lower value): 1.01
